Assay outcomes deposited in PubChem BioAssay by The Scripps Research Institute Molecular Screening Center.
Only some compounds are listed: those with a hit (about 3.5% of all), similar ones and a draw of the others.
FBW7 activator – human FBW7 E3 ligase activation, primary screen; hit rate 0.13% among 650,000; normalized activity (activation), % at 26.1 µM; AlphaScreen FBW7–phospho-cyclin E peptide binding, activator screen; Q969H0; in the data active = normalized activity above about 1.9%;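 also: purified mutant Fbw7 with reduced substrate affinity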
TEAD-YAP block – TEAD-YAP interaction inhibition | AID 1259422 | hit rate 1.4% among 640,000 | HEK-TIYL cells, TEAD-Gal4/YAP UAS-luciferase luminescence | inhibition, % at 9.12 µM; in the data active = inhibition above about 32%;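 also: 0% = median of test compound wells and 100% = reference inhibitor wells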
GPR151 ag – human GPR151 activation; PathHunter beta-arrestin GPR151 cells, luminescence; Q8TDV0; hit rate 1% among 650,000; activation, % at 11.2 µM; in the data active = activation above about 4.9%;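 also: 0% = median of compound wells and 100% = cells with positive control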
MITF inh – inhibitors of human MITF. AlphaScreen MITF homodimerization, bead proximity signal. hit rate 0.91% among 650,000. inhibition, % at 2.6 µM; in the data active = inhibition above about 50%;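 also: 0% = vehicle wells with protein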
Starred values were filed as active, the others as inactive.

SMILES	FBW7 activator	TEAD-YAP block	GPR151 ag	MITF inh
NC(=O)c1ccc(-c2nc(NCc3cccnc3)c3ncn(-c4ccsc4)c3n2)cc1	0	51*	0	-1
CN1CCN(c2ccc(-c3nc(NCc4cccc(C(F)(F)F)c4)c4ncn(C5CCCCC5)c4n3)cc2)CC1	0	12	-1	12
Nc1nc(NCCOc2ccccc2)cc(Nc2ccccc2)n1	0	-13	1	2
COC(=O)C(C)N1C(=O)S/C(=C/c2cc(Cl)cc(OC)c2O)C1=O (centres undefined)	0	-4	-1	-9
COC(=O)Cn1cc(/C=C(/C#N)C(=O)Nc2ccccc2)c2ccccc21	0	2	0	2
Cc1cc(N2C(=O)CSC23C(=O)Nc2ccccc23)ccc1Br (centres undefined)	-1	2	0	7
Cn1nc(CC(=O)Nc2ccc(Oc3ccccc3)cc2)c2ccccc2c1=O	0	40*	3	5
COc1ccc(C(=O)Oc2ccc3c(c2)O/C(=C\c2ccncc2)C3=O)cc1OC	0	8	0	-13
COc1ccc(CCNc2cc(C)nc(N3CCOCC3)n2)cc1	0	-9	1	2
CCCOC(=O)c1ccc(NC(=O)c2ccc3c(c2)OCCO3)cc1	0	41*	-1	-2
COC(=O)c1ccc(N2N=C(C)/C(=C/c3ccc(OCc4ccc(Cl)cc4)c(OC)c3)C2=O)cc1	2.0*	-70	3	24
Cc1ccc(C(=O)N2CCN(C(c3ccccc3)c3ccccc3)CC2)o1	0	1	1	5
Cc1ccc(CSc2ccc(C(=O)NNC(=O)c3ccccn3)cc2[N+](=O)[O-])cc1	0	50*	-2	27
Cc1ccc2nc(C(C#N)C(=O)c3nc(S(C)(=O)=O)ncc3Cl)[nH]c(=O)c2c1 (centres undefined)	0	8	1	-15
COCCNC(=O)c1ccc2cncc(-c3cc4ccccc4o3)c2n1	0	60*	0	5
CC(=O)CSc1nnc(-c2ccncc2)n1Cc1ccccc1	0	-6	0	-12
O=S1(=O)CC(O)C(OS(=O)(=O)c2ccccc2)C1 (centres undefined)	0	4	0	11
COC(=O)c1cc(Nc2nc3ccc(C)cc3n3cnnc23)cc(C(=O)OC)c1	0	-2	-1	1
Cc1onc(-c2ccccc2)c1C1=N/C(=C\c2cccc(Br)c2)C(=O)O1	2.2*	1	-1	9
O=C(COc1ccc(Cl)cc1Br)Nc1ccc([N+](=O)[O-])cc1	0	-3	-2	6
Cc1ccc(C(=O)Nc2ccc(Sc3ccccc3)cc2)cc1S(=O)(=O)N1CCOCC1	0	36*	0	16
Cc1cc(NCCOc2ccccc2)nc(Nc2ccc(N3CCOCC3)cc2)n1	0	43*	-2	4
O=C1NCC(O)=C1C=Nc1ccc(O)cc1	0	5	0	15
CCOC(=O)C1CCN(Cn2nc(C3COc4ccccc4O3)oc2=S)CC1 (centres undefined)	0	16	-1	10
COc1ccc(OC)c(NS(=O)(=O)c2ccc(-c3ccccc3)cc2)c1	0	35*	0	10
SMILES	FBW7 activator	TEAD-YAP block	GPR151 ag	MITF inh
COc1ccc2nc3c(cc2c1)c(N)nn3C(=O)c1cc(OC)c(OC)c(OC)c1	0	62*	0	0
COc1ccccc1N1CCN(Cc2cccc(OC)c2OC)CC1	1	7	0	23
O=C1OC2(CCCC2)OC(=O)C1=Cc1ccc(-c2ccc([N+](=O)[O-])cc2)o1	0	-1	-1	17
COc1ccccc1-n1nc(C(=O)Nc2cc(OC)c(OC)c(OC)c2)c2ccccc2c1=O	0	32*	0	0
Cc1ccc(OCC(=O)N(Cc2nc(-c3ccccc3)no2)C(C)C)c(C)c1	-1	-5	0	-3
O=C(NC1CCCC1)C1C2C=CC3(O2)C1C(=O)N(C1CCCC1)C3C(=O)NC1CCCC1 (centres undefined)	0	-2	4	4
O=C1Nc2ccccc2/C1=C/c1nc2ccccc2c(=O)n1-c1cccc([N+](=O)[O-])c1	0	17	1	9
CC1=C(C(=O)OCc2ccccc2)C(c2ccc(C)s2)C2=C(CCCC2=O)N1 (centres undefined)	0	1	-1	-6
COc1cc(OC)cc(C(=O)Nc2ccc(S(=O)(=O)Nc3nccc(C)n3)cc2)c1	2.0*	-13	1	14
O=c1cc2oc3cc(O)c(O)cc3c(-c3ccc([N+](=O)[O-])cc3)c-2cc1O	-2	7	0	97*
CC(=O)C/C(=N/NC(N)=S)C(F)(F)F	0	55*	0	-5
O=c1[nH]c2ccccc2c(=O)n1CC1CCCO1 (centres undefined)	0	3	0	-4
CC(C)n1cnc2c(NCc3nc4ccccc4[nH]3)nc(Nc3ccc(-n4ccnc4)cc3)nc21	0	46*	-1	13
COc1ccc(S(=O)(=O)Oc2ccccc2NC(C)=O)cc1C	0	45*	1	-7
COc1ccc(C(=O)Nn2c(SCC(=O)NC3CCCC3)nc3ccccc3c2=O)cc1	0	79*	0	-1
O=Cc1ccccc1-c1ccc(Nc2cccnc2)nc1	-1	-19	0	13
COc1ccc(OCC(=O)Nc2ccc(I)cc2)cc1	1	-1	0	6
CCC(=O)c1ccc(OCC(O)CN(CCO)CCO)cc1 (centres undefined)	0	4	-1	14
COc1ccc(-c2nc(Nc3ccc(NC(C)=O)cc3)c3ncn(-c4ccsc4)c3n2)cc1	0	43*	0	7
O=[N+]([O-])c1ccccc1CN1CCCCCC1	0	6	1	39
Cc1nn(C(C)C)c(C)c1CN1CCN(CC(C)C)C(CCO)C1 (centres undefined)	0	9	-2	-10
O=C(c1ccccc1)c1cccn1CC(=O)N1CCCC1	0	0	1	7
Cc1ccc(/C=N/NC(=O)c2n[nH]c3c2CCCC3)cc1	0	18	-1	10
COc1ccc(C(=O)Nc2nc(CSCc3ccc(F)cc3)cs2)cc1OC	0	10	3	-1
OC[C@@H]1CCCN1c1ccnc2c(-c3cc4ccccc4o3)cnn12	0	44*	-4	-6
SMILES	FBW7 activator	TEAD-YAP block	GPR151 ag	MITF inh
COc1ccc(N2C(=O)/C(=C/c3ccc(OCC(=O)O)cc3)NC2=S)cc1	0	1	0	0
c1ccc2c(c1)OCC(c1nc3ncc(-c4ccncc4)cc3[nH]1)O2 (centres undefined)	0	3	0	9
CCOc1cc(/C=N/Nc2ccc(S(=O)(=O)O)cc2)ccc1O	0	18	0	47
N#CC1=C(N)Oc2ccc3ccccc3c2C1c1ccccc1F (centres undefined)	0	52*	-1	-10
COc1ccc(/C=C(\C#N)c2nc(-c3ccco3)cs2)cc1O	0	-23	1	8
Cc1c(C#N)c(NC(=O)CCl)n(Cc2ccco2)c1C	0	32*	0	-14
Nc1ccc(-c2nc3ccc(C(=O)O)cc3s2)cc1	0	75*	-9	-10
